For 40 compounds, Potency and activity change, negative = cytotoxicity results are on record in PubChem BioAssay (Tox21).

Inconclusive results are not listed. Where a call stands in place of a potency, no number is given. Unmarked numbers belong to inactive results. Active and inactive are the calls of the source. Calls follow the shape of the dose curve; as a rule, active = well fitted cell-killing curve with a large enough effect in the repeat runs; inconclusive = weak or mixed curves, or effect the other way; inactive = flat fitted curve, though single readings scatter.
Potency is read from the fitted curve at half-maximal effect.

This assay in a line: Caspase-3/7 induction in HepG2 cells by small molecules, qHTS cell viability counter screen (AID 1346981). Also: nearly all actives have a fitted effect of over 30% in size. Conditions: CellTiter-Fluor fluorescence, 17 h; series mostly up to 92.4 µM. An excerpt: U.S. Tox21 Program National Center for Advancing Translational Sciences [NCATS] NIH Chemical Genomics Center [NCGC] U.S. Environmental Protection Agency [EPA] National Institutes of Environmental Health Sciences [NIEHS] National Toxicology Program [NTP] U.S. Food and Drug Administration [FDA] Tox21 Assay Overview: Apoptosis is a process of programmed cell death and plays a central role in the development of multicellular organisms. It is a highly regulated process and induces cell death by activating caspases, which are the members of cysteine aspartic acid-specific protease (caspase) family. Caspases involved in apoptosis are classified by their mechanism of action as initiator caspases (caspase-2, -8, -9 and -10) and executioner caspases (caspase-3, -6, and -7). Inhibition of apoptosis results in number of cancers, autoimmune diseases, inflammatory diseases and viral infection. To identify small molecule compounds that induce apoptosis, a homogeneous, luminescent Caspase-Glo 3/7 assay was used. Wild type HepG2 cells were used to screen Tox21 libraries for identifying caspase-3/7 activity inducers. Also cytotoxicity of the compounds was tested in parallel by measuring the cell viability using CellTiter-Fluor assay system in the same wells.
Tox21 Assay Protocol Summary: HepG2 cells were dispensed at 2,000 per well in 5uL of culture medium into white solid bottom 1536-well plates (Corning Life Sciences, Corning, NY) using a Multidrop Combi (Thermo Scientific, Waltham, MA) dispenser. The assay plates were incubated at 37 C and 5% CO2 for 5hr, and then 23nL of compounds dissolved in DMSO and positive control were transferred using a Pintool station ([…], San Diego, CA). The assay plates were incubated at 37C and 5% CO2 for 17hr. For cytotoxicity read, after 16hr incubation at 37C, 1uL CellTiter-Fluor reagent (Promega Corporation, Madison, WI) was added to each well of the assay plates using Flying Reagent Dispenser (FRD, Aurora Discovery, San Diego, CA). After 1hr incubation at 37C and 5% CO2, the fluorescence signal was quantified using a ViewLux plate reader (PerkinElmer, Shelton, CT).
Background: qHTS replaces the single test concentration by a dilution series.
`SC1CCCCC1`: the Potency entry was “inactive”.
Same read-out and setting: the entry for `CC(C)c1ccc2sc3ccccc3c(=O)c2c1` is “inactive”; for `N#Cc1ccc(C/C(=N/NC(=O)Nc2ccc(OC(F)(F)F)cc2)c2cccc(C(F)(F)F)c2)cc1` it is “inactive”.
On to `CCN(CC)c1ccc2c(c1)Oc1cc(N(CC)CC)ccc1C21OC(=O)c2ccccc21`, for which the Potency was 5.31 µM (active).
For `CC(c1cc(C(C)(C)C)cc(C(C)(C)C)c1O)c1cc(C(C)(C)C)cc(C(C)(C)C)c1O`, the Potency result was “inactive”.
For the compound `CN(C[C@@H](CC[N+]12CCC(C3CCCCC3)(CC1)CC2)c1ccc(Cl)c(Cl)c1)C(=O)c1cc(C(F)(F)F)cc(C(F)(F)F)c1`, the Potency was 68.6 µM (active).
Consider `O=C(Nc1ccc([N+](=O)[O-])cc1)Nc1ccc([N+](=O)[O-])cc1` (tested in a mixture with another compound), for which the Potency entry was “inactive”.
The same measure, in the same setting: as for `Nc1ccc(Cl)c([N+](=O)[O-])c1`, the entry is “inactive”.
As for `C=CC(=O)O[C@H]1C[C@@H]2CC[C@@]1(C)C2(C)C`, the Potency result is “inactive”.
Consider `O=C1OCc2ccccc21`, for which the Potency result is “inactive”.
On to `CCOC(=O)OC(=O)OCC`, for which the Potency result is “inactive”.
As to `O=C(O)C[C@H](O)C[C@H](O)/C=C/c1c(C2CC2)nc2ccccc2c1-c1ccc(F)cc1`, the activity change, negative = cytotoxicity is -8.1% [at 19 µM].
For `CC/C=C(\C)C=O`, the Potency entry was “inactive”.
Same read-out and setting: as for `COC(=O)c1ccc([N+](=O)[O-])cc1`, the entry is “inactive”; as for `CCc1cccc(C)c1N(C(=O)C(=O)O)C(C)COC` (stereo not given), “inactive”.
In the case of `C=CC(=O)OCC(Br)CBr` (stereo not given), the Potency entry was “inactive”.
`O=c1cc[nH]cc1`: the Potency result was “inactive”.
For the compound `CCc1cccc(CC)c1`, the Potency result was “inactive”.
On to `CC1CCC(C(C)(C)O)CC1` (stereo not given), for which the Potency result is “inactive”.
On the same count and under the same terms, the entry for `CCc1c(C)cc(N)c(CC)c1N` is “inactive”.
`Nc1c(Br)cc([N+](=O)[O-])cc1Br`: the Potency result was “inactive”.
For `C=C[Si](C)(C)Cl`, the activity change, negative = cytotoxicity is -0.712% [at 8.39 µM].
On to `CC1(C)[C@H]2CC[C@]1(C)C(=O)C2`, for which the Potency result is “inactive”.
For the compound `COc1cc(/C=C/C(=O)CC(=O)/C=C/c2ccc(O)c(OC)c2)ccc1O`, the Potency was 30.8 µM (active).
`O=C(Cl)c1ccc(Cl)cc1Cl`: the Potency entry is “inactive”.
With `CCCCCCCCCCCCS(=O)(=O)Cl`, the activity change, negative = cytotoxicity was 3.84% [at 19 µM].
As to `COc1ccc(OC)c(N=Nc2c(O)ccc3ccccc23)c1`, the Potency is 27.3 µM (active).
For the compound `O=C1OC(O)C(C(Cl)Cl)=C1Cl` (stereo not given), the Potency was 50 µM (active).
Turning to `O=[N+]([O-])c1ccc(CO)cc1`, the Potency result was “inactive”.
On to `CCC(=O)OC/C=C(\C)CCC=C(C)C`, for which the Potency result is “inactive”.
For the compound `O=C(O)CN(CCCN(CC(=O)O)CC(=O)O)CC(=O)O`, the activity change, negative = cytotoxicity was -12.2% [at 19 µM].
For the compound `O=C1CCC(=O)N1`, the Potency result was “inactive”.
In the case of `Nc1ccc(Oc2cccc(Oc3ccc(N)cc3)c2)cc1`, the Potency result was “inactive”.
`O=C1CCCCCCCCCCCCCC1`: the Potency entry was “inactive”.
Same read-out and setting: the figure for `CC(=O)[C@]1(O)Cc2c(O)c3c(c(O)c2[C@@H](O[C@H]2C[C@H](N)[C@H](O)[C@H](C)O2)C1)C(=O)c1ccccc1C3=O` is 11.9 µM (active).
Take `C[C@H]1O[C@@H](O[C@H]2CC[C@@]3(C)[C@H](CC[C@@H]4[C@@H]3C[C@@H](O)[C@]3(C)[C@@H](C5=CC(=O)OC5)CC[C@]43O)C2)C[C@H](O)[C@@H]1O[C@H]1C[C@H](O)[C@H](O[C@H]2C[C@H](O)[C@H](O[C@@H]3O[C@H](CO)[C@@H](O)[C@H](O)[C@H]3O)[C@@H](C)O2)[C@@H](C)O1`: the Potency entry was “inactive”.
Turning to `CS(=O)(=O)c1ccc([C@@H](CC2CCCC2)C(=O)Nc2cnccn2)cc1Cl`, the Potency is 61.1 µM (active).
Same read-out and setting: the entry for `CCNc1nc(NC(C)(C)C)nc(OC)n1` is “inactive”; for `Cc1ccc(N=Nc2c(O)ccc3ccccc23)c(C)c1` it is 8.41 µM (active); for `C=C(C)CCO` it is “inactive”.
